# Assay results reported in PubChem BioAssay AID651742 (Broad Institute, 2012).
# Among all 5,600 compounds or so, about 780 (14%) were called active. About 3% were inconclusive and are not listed.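 Rule for the calls: active = mean signal decrease across replicates above about 35% based on untreated-well scatter, with enough replicates individually passing (limit read from the data); inconclusive = no rule stated though some were filed; inactive = the rest.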 Not all results are given here.
# Experiment: cytotoxicity in mouse NIH/3T3 fibroblasts, confirmation, cytotoxicity control for T. cruzi proliferation inhibitor project, cell-based, cherry-pick, single point (AID 651742);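 note: 0% = median of neutral control wells and 100% = median of positive control wells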
# Conditions: NIH/3T3 viability, CellTiter-Glo ATP luminescence, 90 h; at 8.35 µM; active compounds read high
row,SMILES,cytotoxicity (signal decrease)
1,Cc1ccc(S(=O)(=O)N(C)C[C@@H]2Oc3ncc(-c4cc5ccccc5o4)cc3C(=O)N([C@H](C)CO)C[C@@H]2C)cc1,38.6% (active)
2,CC(C)CC#Cc1ccc2c(c1)O[C@H](CN(C)Cc1cccnc1)[C@H](C)CN([C@@H](C)CO)S2(=O)=O,65.8% (active)
3,O=C(C1CCC1)N1CCCCN2[C@H](CO)[C@H](c3ccc(-c4cccc(F)c4)cc3)[C@@H]2C1,30.8% (inactive)
4,CC(=O)N(C)C[C@@H]1[C@@H](c2ccc(-c3ccccc3F)cc2)[C@@H](CO)N1C(C)=O,0.445% (inactive)
5,C[C@H](CO)N1C[C@H](C)[C@H](CN(C)Cc2ccc(C(F)(F)F)cc2)Oc2ccc(NS(=O)(=O)c3ccc(Cl)cc3)cc2C1=O,8.98% (inactive)
6,C[C@H](CO)N1C[C@H](C)[C@@H](CN(C)S(=O)(=O)c2cccc(F)c2)OCc2ccccc2-c2c(n(C)c3ccccc23)C1=O,-5.9% (inactive)
7,CCC(=O)N(C)C[C@@H]1Oc2cc(C#CCN(C)C)ccc2S(=O)(=O)N([C@H](C)CO)C[C@H]1C,-1.94% (inactive)
8,CN1C(=O)c2cc(NC(=O)Nc3ccccc3F)ccc2OC[C@H]2O[C@H](CC(=O)NCc3ccc(-c4ccccc4)cc3)CC[C@H]21,8.3% (inactive)
9,CN1C(=O)c2cc(NC(=O)c3cnccn3)ccc2OC[C@@H]2O[C@H](CC(=O)N[C@@H]3CCN(Cc4ccccc4)C3)CC[C@@H]21,-18.7% (inactive)
10,C[C@@H]1CCCCO[C@H](CN(C)C(=O)Nc2cccc3ccccc23)[C@H](C)CN([C@H](C)CO)C(=O)c2cc(NS(=O)(=O)c3cccs3)ccc2O1,2.6% (inactive)
11,C[C@@H]1CN([C@H](C)CO)C(=O)c2cccc(NC(=O)c3cnccn3)c2O[C@@H]1CN(C)Cc1ccc(C(=O)Nc2ccccc2N)cc1,32.5% (inactive)
12,C[C@@H]1CN([C@@H](C)CO)C(=O)c2cc(C#CC3CCCCC3)cnc2O[C@H]1CN(C)S(=O)(=O)c1ccccc1,17.3% (inactive)
13,C[C@@H]1CN([C@H](C)CO)C(=O)Cc2cc(NC(=O)Cc3ccccc3)ccc2O[C@H]1CN(C)Cc1ccc(Oc2ccccc2)cc1,1.79% (inactive)
14,CCS(=O)(=O)N1CCCCN2[C@@H](CO)[C@@H](c3ccc(-c4ccccc4)cc3)[C@@H]2C1,18.2% (inactive)
15,CN(C)C(=O)c1ccc(-c2ccc3c(c2)[C@H]2[C@H](CCN2C(=O)c2ccc4c(c2)OCO4)[C@H](CO)N3)cc1,-2.98% (inactive)
16,COc1ccc(S(=O)(=O)Nc2ccc3c(c2)C(=O)N([C@@H](C)CO)C[C@H](C)[C@H](CN(C)Cc2ccc(C(F)(F)F)cc2)O3)cc1,3.37% (inactive)
17,C[C@H]1CN([C@@H](C)CO)C(=O)c2ccccc2-c2ccccc2CO[C@@H]1CN(C)S(=O)(=O)c1ccc(C(F)(F)F)cc1,38.8% (active)
18,Cc1cccc(-c2ccc([C@H]3[C@@H](CO)N4CCCCN(Cc5cncnc5)C[C@H]34)cc2)c1,17.8% (inactive)
19,O=C(C1CCC1)N1CCCCN2[C@H](CO)[C@H](c3ccc(-c4ccncc4)cc3)[C@@H]2C1,-4.89% (inactive)
20,C[C@@H](O)C#Cc1ccc([C@@H]2[C@H](CO)N3CCCCN(S(=O)(=O)c4ccccc4)C[C@@H]23)cc1,1.19% (inactive)

row,SMILES,cytotoxicity (signal decrease)
1,Cc1ccc(S(=O)(=O)Nc2ccc3c(c2)C(=O)N([C@H](C)CO)C[C@H](C)[C@H](CN(C)C(=O)Nc2ccc(F)cc2)OCCCC[C@H](C)O3)cc1,-4.04% (inactive)
2,COc1cccc(S(=O)(=O)N2CCCCN3[C@H](CO)[C@H](c4ccc(-c5ccncc5)cc4)[C@H]3C2)c1,9.65% (inactive)
3,COc1ccc(S(=O)(=O)N(C)C[C@H]2Oc3c(NC(=O)Nc4cccc5ccccc45)cccc3C(=O)N([C@@H](C)CO)C[C@H]2C)cc1,19.4% (inactive)
4,C/C=C/c1ccc([C@H]2[C@@H](CNC(C)C)N(c3nc(CC)cs3)[C@H]2CO)cc1,7.64% (inactive)
5,C[C@@H]1CN([C@H](C)CO)C(=O)c2cccc(NC(=O)c3ccc(-c4nccs4)cc3)c2O[C@@H]1CN(C)C(=O)Nc1ccc(C(F)(F)F)cc1,26% (inactive)
6,CN(C)C(=O)c1ccc(-c2ccc([C@@H]3[C@H](CO)N4CCCCN(S(C)(=O)=O)C[C@@H]34)cc2)cc1,5.37% (inactive)
7,COCCNC[C@@H]1[C@H](c2ccccc2)[C@H](CO)N1c1nc(C)c(C)s1,-17.4% (inactive)
8,C[C@@H]1CN([C@H](C)CO)C(=O)c2cc(NS(=O)(=O)c3ccc(Cl)cc3)ccc2O[C@@H](C)CCCCO[C@H]1CN(C)Cc1ccccc1,1.2% (inactive)
9,CC(C)NC(=O)Nc1ccc2c(c1)C(=O)N([C@H](C)CO)C[C@H](C)[C@H](CN(C)C(=O)Nc1ccc(C(F)(F)F)cc1)OCCCC[C@@H](C)O2,-9.66% (inactive)
10,Cc1noc(C)c1S(=O)(=O)Nc1ccc2c(c1)C(=O)N([C@@H](C)CO)C[C@@H](C)[C@H](CN(C)S(=O)(=O)c1ccc(Cl)cc1)OCCCC[C@H](C)O2,-13.7% (inactive)
11,C[C@@H]1CN([C@H](C)CO)S(=O)(=O)c2ccc(C#CCC3CCCC3)cc2O[C@H]1CN(C)C(=O)CC1CC1,-5.41% (inactive)
12,N#C[C@@H]1[C@@H](c2ccc(C#Cc3cccc(F)c3)cc2)[C@@H](CO)N1C(=O)C1CCC1,29.1% (inactive)
13,C[C@@H]1CN([C@H](C)CO)S(=O)(=O)c2ccc(C#Cc3ccncc3)cc2O[C@@H]1CN(C)S(=O)(=O)c1ccc(F)cc1,27.1% (inactive)
14,O=C(c1cccc(F)c1)N1CC[C@@H]2[C@@H](CO)Nc3ccc(C#Cc4cccc(F)c4)cc3[C@@H]21,27.7% (inactive)
15,CCCC#Cc1ccc2c(c1)O[C@@H](CN(C)C(=O)c1ccccc1F)[C@H](C)CN([C@H](C)CO)S2(=O)=O,19.4% (inactive)
16,O=S(=O)(Cc1ccccc1)N1CCCCN2[C@@H](CO)[C@H](c3ccc(-c4cccnc4)cc3)[C@@H]2C1,5.7% (inactive)
17,Cc1cc(C(=O)Nc2cccc3c2O[C@@H](CN(C)Cc2ccc(C(=O)Nc4ccccc4N)cc2)[C@H](C)CN([C@@H](C)CO)C3=O)n(C)n1,6% (inactive)
18,C[C@H](CO)N1C[C@H](C)[C@@H](CN(C)C(=O)C2CCCCC2)Oc2cc(-c3ccccc3)ccc2S1(=O)=O,26.2% (inactive)
19,C[C@@H]1CCCCO[C@@H](CN(C)Cc2ccc(C(F)(F)F)cc2)[C@@H](C)CN([C@H](C)CO)C(=O)c2cc(NC(=O)Nc3ccccc3)ccc2O1,-2.03% (inactive)
20,COc1ccc(NC(=O)Nc2ccc3c(c2)C(=O)N([C@H](C)CO)C[C@@H](C)[C@H](CN(C)Cc2ccc(Cl)c(Cl)c2)OCCCC[C@@H](C)O3)cc1,-14.8% (inactive)

row,SMILES,cytotoxicity (signal decrease)
1,C[C@@H]1CN([C@H](C)CO)C(=O)CCCn2nncc2CO[C@@H]1CN(C)Cc1ccc(C(=O)Nc2ccccc2N)cc1,14.8% (inactive)
2,C[C@H]1CCCCO[C@H](CN(C)S(=O)(=O)c2ccc(Cl)cc2)[C@@H](C)CN([C@@H](C)CO)C(=O)c2cc(NC(=O)Nc3ccc4c(c3)OCO4)ccc2O1,6.45% (inactive)
3,C[C@@H]1CCCCO[C@H](CN(C)C(=O)CCC(F)(F)F)[C@H](C)CN([C@H](C)CO)C(=O)c2cc(NS(C)(=O)=O)ccc2O1,5.17% (inactive)
4,COCC(=O)N(C)C[C@@H]1Oc2ncc(C#Cc3ccccc3OC)cc2C(=O)N([C@@H](C)CO)C[C@H]1C,1.95% (inactive)
5,CCCC#Cc1ccc([C@@H]2[C@@H](C#N)N(C(=O)C3CCCC3)[C@@H]2CO)cc1,14.1% (inactive)
6,CC(C)C#Cc1ccc2c(c1)O[C@H](CN(C)Cc1ccccc1)[C@H](C)CN([C@@H](C)CO)S2(=O)=O,41.7% (active)
7,C[C@@H]1CCCCO[C@@H](CN(C)Cc2ccc(Cl)c(Cl)c2)[C@H](C)CN([C@H](C)CO)C(=O)c2cc(NC(=O)Nc3ccc(F)cc3)ccc2O1,3.22% (inactive)
8,COc1ccccc1-c1ccc2c(c1)O[C@H](CN(C)S(=O)(=O)c1ccc(C)cc1)[C@@H](C)CN([C@H](C)CO)S2(=O)=O,26.4% (inactive)
9,C[C@@H]1CN([C@H](C)CO)S(=O)(=O)c2ccc(C#CC3CCCC3)cc2O[C@@H]1CN(C)Cc1cccnc1,48.5% (active)
10,Cc1ccc(S(=O)(=O)Nc2ccc3c(c2)C(=O)N([C@H](C)CO)C[C@H](C)[C@H](CN(C)Cc2ccc(Cl)c(Cl)c2)O3)cc1,17% (inactive)
11,C[C@@H]1CN([C@H](C)CO)S(=O)(=O)c2ccc(-c3cccc(F)c3)cc2O[C@H]1CN(C)S(=O)(=O)c1ccc(F)cc1,54.4% (active)
12,O=C(Nc1cccc(F)c1)N1CCCCN2[C@H](CO)[C@H](c3ccc(C#CC4CC4)cc3)[C@@H]2C1,35.2% (active)
13,C[C@H]1CCCCO[C@H](CN(C)Cc2ccccc2)[C@@H](C)CN([C@@H](C)CO)C(=O)c2cc(NC(=O)c3ccccc3)ccc2O1,-15.3% (inactive)
14,COc1ccccc1C#Cc1ccc([C@@H]2[C@H](CO)N3CCCCN(C(=O)C4CCCC4)C[C@@H]23)cc1,53.5% (active)
15,COc1ccccc1C#Cc1ccc([C@@H]2[C@H](CO)N3CCCCN(C(=O)C4CC4)C[C@@H]23)cc1,17.7% (inactive)
16,O=C(C1CCCC1)N1CCCCN2[C@@H](CO)[C@H](c3ccc(-c4cccc(F)c4)cc3)[C@@H]2C1,25.5% (inactive)
17,C[C@@H]1CN([C@@H](C)CO)C(=O)c2cc(NC(=O)C3CCCCC3)ccc2O[C@@H](C)CCCCO[C@H]1CN(C)Cc1ccncc1,2.54% (inactive)
18,O=C(Nc1ccccc1F)N1CCCCN2[C@H](CO)[C@@H](c3ccc(-c4cccnc4)cc3)[C@H]2C1,5.63% (inactive)
19,CN1c2ccc(-c3ccccc3)cc2[C@@H]2[C@@H](CCN2C(=O)c2ccncc2)[C@@H]1CO,5.49% (inactive)
